From PubChem BioAssay (EPA / NIEHS)
Values joined by “and” are separate entries in the source; they are usually repeats but may differ in a detail not shown here. Equal entries are not always repeated. Records with an inconclusive call do not appear. Some structures have more than one record in an assay (separate samples or runs), and their calls can disagree. Active and inactive are the calls of the source. The calls were made as follows, unless noted: active = hit-call score of the fitted dose curve at least 0.9, where 1 is the maximum; inconclusive = response in the unintended direction; inactive = score below 0.9.

How the values were obtained:
[1] = ATG_M_61_CIS: Attagene CIS-FACTORIAL HepG2 Assay for M61 Transcription Factor (Internal Marker) (AID 2282937; active = hit-call score of the fitted dose curve at least 0.9, where 1 is the maximum; inactive = score below 0.9); conditions: HepG2 Attagene CIS-FACTORIAL M61 internal marker reporter; actives raise or lower the signal
Outline: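 Transfect HepG2 with MRTUs; dose 24 h; isolate RNA; reverse-transcribe with DNase I treatment; PCR-amplify, FAM-label and cut with HpaI for 2 h at 37 C; resolve by CE. Bidirectional fitting against DMSO.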

[2] = ATG_GRE_CIS: Attagene CIS-FACTORIAL HepG2 Assay for human Glucocorticoid Response Elements (GRE) (AID 2282947; active = hit-call score of the fitted dose curve at least 0.9, where 1 is the maximum; inactive = score below 0.9); conditions: HepG2 GRE cis-reporter, Attagene multiplex mRNA; actives raise or lower the signal
Outline: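 HepG2, transient cis-reporter transfection, 24 h. Reporter mRNA: RT-PCR then CE, fluorescence. Fit both directions vs DMSO.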

[3] = ATG_MRE_CIS: Attagene CIS-FACTORIAL HepG2 Assay for human Metal Responsive Element (MRE) (AID 2282954; active = hit-call score of the fitted dose curve at least 0.9, where 1 is the maximum; inactive = score below 0.9); conditions: HepG2 MRE cis-reporter transcription, Attagene multiplex; actives raise or lower the signal
Outline: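 Readout: capillary electrophoresis of 6-FAM-labelled, HpaI-digested RT-PCR reporter products. System: HepG2 cells carrying transient multiplexed cis reporters, dosed 24 h. Analysis: bidirectional fit, DMSO baseline.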

[4] = ATG_PBREM_CIS: Attagene CIS-FACTORIAL HepG2 Assay for human Phenobarbital-responsive Enhancer Module (PBREM) (AID 2282955; active = hit-call score of the fitted dose curve at least 0.9, where 1 is the maximum; inactive = score below 0.9); conditions: HepG2 PBREM cis-reporter, Attagene multiplexed transcription; actives raise or lower the signal
Outline: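 Measures endogenous factor action on a phenobarbital-responsive enhancer module. HepG2 transiently carrying cis reporters, 24 h treatment, mRNA read-out by RT-PCR plus capillary electrophoresis.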

[5] = ATG_RORE_CIS: Attagene CIS-FACTORIAL HepG2 Assay for human RAR-related Orphan Receptor Element (RORE) (AID 2282959; active = hit-call score of the fitted dose curve at least 0.9, where 1 is the maximum; inactive = score below 0.9); conditions: HepG2 Attagene cis-factorial RORE reporter, mRNA; actives raise or lower the signal
Outline: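 A 24-hour exposure of transfected HepG2 hepatoma cells precedes RNA isolation and reporter RT-PCR. Labeled products are digested with HpaI and resolved by capillary electrophoresis, with gain or loss of signal scored relative to DMSO.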

[6] = target: Hepatocyte nuclear factor 4-alpha (Homo sapiens) (UniProt P41235); assay: ATG_HNF4a_TRANS: Attagene TRANS-FACTORIAL HepG2 Assay for human Hepatocyte Nuclear Factor 4 alpha (HNF4a) (AID 2282982); conditions: HepG2 HNF4a transactivation reporter, mRNA readout
Sequence of Hepatocyte nuclear factor 4-alpha (Homo sapiens) (P41235 whole entry, looked up, the tested form may be a part): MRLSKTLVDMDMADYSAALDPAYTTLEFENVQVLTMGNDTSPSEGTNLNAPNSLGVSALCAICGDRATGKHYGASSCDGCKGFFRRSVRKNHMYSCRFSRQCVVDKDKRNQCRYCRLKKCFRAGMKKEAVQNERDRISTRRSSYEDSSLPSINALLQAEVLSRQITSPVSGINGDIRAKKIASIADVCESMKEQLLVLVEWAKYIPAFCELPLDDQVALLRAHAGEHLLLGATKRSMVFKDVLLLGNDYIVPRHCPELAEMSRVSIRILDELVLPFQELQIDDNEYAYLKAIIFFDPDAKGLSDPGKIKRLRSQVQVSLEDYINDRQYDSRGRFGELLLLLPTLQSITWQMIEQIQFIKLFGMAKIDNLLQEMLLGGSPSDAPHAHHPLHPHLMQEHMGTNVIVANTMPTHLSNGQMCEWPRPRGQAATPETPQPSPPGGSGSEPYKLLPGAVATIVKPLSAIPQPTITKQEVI
Outline: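 Using HepG2 liver cells transfected with GAL4-UAS reporter units, chemical-induced mRNA increases were assessed after 24 hours. Fluorescent RT-PCR fragments were separated by capillary electrophoresis and compared with DMSO negative controls.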

[7] = ATG_M_06_TRANS: Attagene TRANS-FACTORIAL HepG2 Assay for M06 Transcription Factor (Internal Marker) (AID 2282983); conditions: HepG2 Attagene TRANS M06 internal marker reporter
Outline: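 Read-out: fluorescent reporter cDNA fragments resolved by capillary electrophoresis after RT-PCR and HpaI cut. Source cells were HepG2 carrying transfected multi-reporter GAL4 constructs, dosed 24 h. Increase over DMSO control analysed.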

[8] = target: Myc proto-oncogene protein (Homo sapiens) (UniProt P01106); assay: ATG_Myc_CIS: Attagene CIS-FACTORIAL HepG2 Assay for human Myelocytomatosis (Myc) Proto-Oncogene Transcription Factor (AID 2282990; active = hit-call score of the fitted dose curve at least 0.9, where 1 is the maximum; inactive = score below 0.9); conditions: HepG2, Attagene cis-reporter transcription factor activity; actives raise or lower the signal
Sequence of Myc proto-oncogene protein (Homo sapiens) (P01106 whole entry, looked up): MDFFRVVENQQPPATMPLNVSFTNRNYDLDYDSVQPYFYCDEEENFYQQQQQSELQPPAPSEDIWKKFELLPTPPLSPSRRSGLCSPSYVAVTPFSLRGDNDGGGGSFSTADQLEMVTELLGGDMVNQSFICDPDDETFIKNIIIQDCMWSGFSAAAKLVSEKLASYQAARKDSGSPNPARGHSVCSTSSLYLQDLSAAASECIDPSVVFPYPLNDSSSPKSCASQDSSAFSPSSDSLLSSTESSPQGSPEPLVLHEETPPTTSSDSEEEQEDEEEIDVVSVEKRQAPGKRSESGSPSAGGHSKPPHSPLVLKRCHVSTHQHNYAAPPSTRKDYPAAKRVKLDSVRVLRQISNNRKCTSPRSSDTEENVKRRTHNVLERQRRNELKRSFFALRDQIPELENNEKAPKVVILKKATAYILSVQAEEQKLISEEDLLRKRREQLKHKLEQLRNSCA
Outline: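 DMSO-normalised, bidirectionally fitted reporter mRNA signal. HepG2 cells transfected with cis reporter constructs, treated 24 h; transcripts detected by RT-PCR, 6-FAM primer extension and CE.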

[9] = ATG_NF_kB_CIS: Attagene CIS-FACTORIAL HepG2 Assay for human Nuclear Factor Kappa B (NF-kB) (AID 2282991; active = hit-call score of the fitted dose curve at least 0.9, where 1 is the maximum; inactive = score below 0.9); conditions: HepG2 Attagene cis-factorial NF-kB reporter mRNA; actives raise or lower the signal
Outline: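 Fluorescence of labelled RT-PCR products separated by capillary electrophoresis gives reporter mRNA levels from transfected HepG2 cells exposed 24 h; values are fitted in both directions relative to DMSO.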

[10] = target: Nuclear receptor subfamily 1 group I member 2 (Homo sapiens) (UniProt O75469); assay: ATG_PXR_TRANS: Attagene TRANS-FACTORIAL HepG2 Assay for human Pregnane X Receptor (PXR) (AID 2283008)
Sequence of Nuclear receptor subfamily 1 group I member 2 (Homo sapiens) (O75469 whole entry, looked up, the tested form may be a part): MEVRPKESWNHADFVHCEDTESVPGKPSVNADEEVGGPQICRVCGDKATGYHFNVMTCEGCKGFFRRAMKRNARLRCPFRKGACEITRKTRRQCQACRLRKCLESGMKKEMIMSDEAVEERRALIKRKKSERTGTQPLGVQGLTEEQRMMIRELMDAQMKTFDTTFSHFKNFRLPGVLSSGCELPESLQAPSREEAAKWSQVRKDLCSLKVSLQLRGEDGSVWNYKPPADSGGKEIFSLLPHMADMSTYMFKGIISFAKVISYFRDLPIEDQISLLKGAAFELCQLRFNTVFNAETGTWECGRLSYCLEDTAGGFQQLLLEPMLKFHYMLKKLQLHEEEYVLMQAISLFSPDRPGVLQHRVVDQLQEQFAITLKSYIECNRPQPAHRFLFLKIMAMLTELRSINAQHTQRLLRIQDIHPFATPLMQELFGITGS
Outline: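 Transactivation by exogenous PXR–GAL4 fusion measured as reporter transcript induction after 24 h compound treatment of transfected human HepG2 cells. Read-out via RT-PCR and capillary electrophoresis of labelled fragments, fitted upward relative to DMSO.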

[11] = target: human Retinoid X Receptor beta (RXRb), RXRB (gene 6257) (UniProt P28702); assay: ATG_RXRb_TRANS: Attagene TRANS-FACTORIAL HepG2 Assay for human Retinoid X Receptor beta (RXRb) (AID 2283013)
Sequence of human Retinoid X Receptor beta (RXRb), RXRB (gene 6257) (P28702 whole entry, looked up, the tested form may be a part): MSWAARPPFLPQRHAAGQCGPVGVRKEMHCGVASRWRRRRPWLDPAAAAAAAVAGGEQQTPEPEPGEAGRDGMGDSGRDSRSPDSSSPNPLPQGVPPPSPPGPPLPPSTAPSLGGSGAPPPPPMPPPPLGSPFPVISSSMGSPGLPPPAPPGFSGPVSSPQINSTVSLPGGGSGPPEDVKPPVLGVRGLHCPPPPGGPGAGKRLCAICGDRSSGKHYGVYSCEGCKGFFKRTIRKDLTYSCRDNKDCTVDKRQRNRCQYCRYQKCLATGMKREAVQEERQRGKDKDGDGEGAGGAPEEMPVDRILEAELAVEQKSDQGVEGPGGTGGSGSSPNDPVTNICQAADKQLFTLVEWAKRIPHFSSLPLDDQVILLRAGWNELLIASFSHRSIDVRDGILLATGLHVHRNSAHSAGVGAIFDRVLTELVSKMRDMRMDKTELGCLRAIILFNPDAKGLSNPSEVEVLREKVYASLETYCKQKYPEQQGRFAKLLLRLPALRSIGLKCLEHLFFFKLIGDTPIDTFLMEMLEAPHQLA
Outline: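 Read-out: reporter mRNA induction via RT-PCR plus capillary electrophoresis fluorescence, analysed as signal increase relative to DMSO. Cells were human HepG2, transiently transfected with GAL4-UAS reporter constructs and chimeric receptor-Gal4 fusions, dosed for 24 h.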

[12] = target: Cellular tumor antigen p53 (Homo sapiens) (UniProt P04637); assay: TOX21_p53_BLA_p2_ratio: Tox21 HCT-116 p53 Agonism Beta-lactamase Assay, Ratio, Phase 2 (AID 2283592)
Sequence of Cellular tumor antigen p53 (Homo sapiens) (P04637 whole entry, looked up): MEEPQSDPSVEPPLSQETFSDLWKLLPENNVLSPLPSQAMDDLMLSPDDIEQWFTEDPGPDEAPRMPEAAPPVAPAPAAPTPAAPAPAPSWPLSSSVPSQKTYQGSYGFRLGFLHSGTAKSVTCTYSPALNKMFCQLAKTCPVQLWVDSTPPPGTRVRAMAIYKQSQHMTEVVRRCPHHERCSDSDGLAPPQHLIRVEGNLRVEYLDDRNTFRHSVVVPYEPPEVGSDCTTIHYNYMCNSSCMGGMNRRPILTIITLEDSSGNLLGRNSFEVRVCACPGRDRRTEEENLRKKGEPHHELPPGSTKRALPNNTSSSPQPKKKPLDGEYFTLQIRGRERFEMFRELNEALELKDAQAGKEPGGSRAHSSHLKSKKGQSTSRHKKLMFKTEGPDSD
Outline: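 Readout: blue/green (460/530 nm) FRET emission ratio after 2 h CCF4-AM loading at room temperature, excitation 405 nm. HCT116 p53 bla cells, 16 h compound exposure at 37C, 5% CO2; agonist direction fitted against DMSO baseline.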

[13] = target: Cellular tumor antigen p53 (Homo sapiens) (UniProt P04637); assay: TOX21_p53_BLA_p3_ratio: Tox21 HCT-116 p53 Agonism Beta-lactamase Assay, Ratio, Phase 3 (AID 2283596)
Outline: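 Cells were seeded at 4000/well, rested 5 h at 37C, then dosed with DMSO compound solutions (217-fold dilution) for 16 h. CCF4-AM substrate was loaded for 2 h at room temperature, and the 460/530 nm emission ratio was fitted for gain of signal versus DMSO.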

[14] = target: Cellular tumor antigen p53 (Homo sapiens) (UniProt P04637); assay: TOX21_p53_BLA_p5_ratio: Tox21 HCT-116 p53 Agonism Beta-lactamase Assay, Ratio, Phase 5 (AID 2283599)
Outline: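 HCT-116 cells carrying a p53-inducible beta-lactamase reporter were seeded at 4000 cells/well and dosed after 5 h with compound in DMSO (217-fold dilution). After 16 h at 37C, CCF4-AM substrate was added for 2 h, and the 460/530 nm emission ratio was scored as gain-of-signal versus DMSO.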

[15] = TOX21_p53_BLA_p5_viability: Viability Assessment in the Tox21 HCT-116 p53 Agonism Beta-lactamase Assay, Phase 5 (AID 2283600)
Outline: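 ATP luminescence (CellTiter-Glo, 30 min, RT) served as the viability read-out, with loss of signal indicating cytotoxicity. Compounds in DMSO were pinned at a 217-fold dilution onto 4000 cells/well and incubated 16 h, 37C.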

[16] = target: Cellular tumor antigen p53 (Homo sapiens) (UniProt P04637); assay: TOX21_p53_BLA_p4_ratio: Tox21 HCT-116 p53 Agonism Beta-lactamase Assay, Ratio, Phase 4 (AID 2283601)
Outline: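 HCT116 cells carrying an inducible beta-lactamase reporter were plated at 4000 cells/well, rested 5 h, then exposed to compounds in DMSO (217-fold dilution) for 16 h at 37C. CCF4-AM substrate was loaded 2 h at room temperature; 460/530 nm emission ratio scored gain-of-signal versus DMSO.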

[17] = target: Hepatocyte nuclear factor 6 (Homo sapiens) (UniProt Q9UBC0); assay: ATG_HNF6_CIS: Attagene CIS-FACTORIAL HepG2 Assay for human Hepatocyte Nuclear Factor 6 (HNF6) (AID 2282952; active = hit-call score of the fitted dose curve at least 0.9, where 1 is the maximum; inactive = score below 0.9); conditions: HepG2 Attagene cis-factorial HNF6 reporter transcription; actives raise or lower the signal
Sequence of Hepatocyte nuclear factor 6 (Homo sapiens) (Q9UBC0 whole entry, looked up, the tested form may be a part): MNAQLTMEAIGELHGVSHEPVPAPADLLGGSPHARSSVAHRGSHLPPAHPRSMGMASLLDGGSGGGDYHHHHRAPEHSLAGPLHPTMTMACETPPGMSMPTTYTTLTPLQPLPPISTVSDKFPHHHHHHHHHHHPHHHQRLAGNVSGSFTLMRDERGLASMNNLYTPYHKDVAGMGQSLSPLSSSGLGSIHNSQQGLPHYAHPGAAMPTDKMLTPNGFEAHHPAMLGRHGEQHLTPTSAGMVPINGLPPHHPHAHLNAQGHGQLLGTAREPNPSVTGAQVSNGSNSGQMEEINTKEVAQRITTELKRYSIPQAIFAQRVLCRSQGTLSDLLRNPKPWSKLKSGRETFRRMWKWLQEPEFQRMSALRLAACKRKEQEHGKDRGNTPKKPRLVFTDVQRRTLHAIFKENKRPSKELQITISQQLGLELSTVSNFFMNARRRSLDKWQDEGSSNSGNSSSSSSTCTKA
Outline: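 Readout: fluorescent reporter-transcript fragments resolved by capillary electrophoresis after RT-PCR, reflecting endogenous factor activity in transfected HepG2. Exposure 24 h. Gain or loss of signal fitted bidirectionally against DMSO.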

[18] = target: Paired box protein Pax-6 (Homo sapiens) (UniProt P26367); assay: ATG_Pax6_CIS: Attagene CIS-FACTORIAL HepG2 Assay for human Paired Box 6 (PAX6) (AID 2282956; active = hit-call score of the fitted dose curve at least 0.9, where 1 is the maximum; inactive = score below 0.9); conditions: HepG2 CIS-FACTORIAL PAX6 reporter transcription, RNA readout; actives raise or lower the signal
Sequence of Paired box protein Pax-6 (Homo sapiens) (P26367 whole entry, looked up): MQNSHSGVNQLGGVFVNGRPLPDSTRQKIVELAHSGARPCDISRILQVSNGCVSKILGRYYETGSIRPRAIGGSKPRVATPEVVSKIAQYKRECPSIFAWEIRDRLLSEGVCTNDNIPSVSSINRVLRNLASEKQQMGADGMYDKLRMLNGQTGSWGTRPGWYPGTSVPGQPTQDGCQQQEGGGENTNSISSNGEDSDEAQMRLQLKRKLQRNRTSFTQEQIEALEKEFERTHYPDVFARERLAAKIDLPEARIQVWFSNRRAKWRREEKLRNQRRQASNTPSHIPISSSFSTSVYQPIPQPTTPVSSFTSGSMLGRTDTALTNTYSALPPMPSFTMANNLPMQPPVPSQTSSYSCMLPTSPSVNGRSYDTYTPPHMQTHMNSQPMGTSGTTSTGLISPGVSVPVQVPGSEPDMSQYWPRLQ
Outline: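 Read-out is reporter transcript level, measured by RT-PCR with fluorescent primer extension and capillary electrophoresis after 24 h dosing of transfected HepG2 cells. Activity in either direction fitted relative to DMSO control.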

[19] = target: human Peroxisome Proliferator-activated Receptor alpha (PPARa), PPARA (gene 5465) (UniProt Q07869); assay: ATG_PPARa_TRANS: Attagene TRANS-FACTORIAL HepG2 Assay for human Peroxisome Proliferator-activated Receptor alpha (PPARa) (AID 2283001);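 as to AC50: potency for gain of reporter signal over DMSO so agonist or activator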
Sequence of human Peroxisome Proliferator-activated Receptor alpha (PPARa), PPARA (gene 5465) (Q07869 whole entry, looked up, the tested form may be a part): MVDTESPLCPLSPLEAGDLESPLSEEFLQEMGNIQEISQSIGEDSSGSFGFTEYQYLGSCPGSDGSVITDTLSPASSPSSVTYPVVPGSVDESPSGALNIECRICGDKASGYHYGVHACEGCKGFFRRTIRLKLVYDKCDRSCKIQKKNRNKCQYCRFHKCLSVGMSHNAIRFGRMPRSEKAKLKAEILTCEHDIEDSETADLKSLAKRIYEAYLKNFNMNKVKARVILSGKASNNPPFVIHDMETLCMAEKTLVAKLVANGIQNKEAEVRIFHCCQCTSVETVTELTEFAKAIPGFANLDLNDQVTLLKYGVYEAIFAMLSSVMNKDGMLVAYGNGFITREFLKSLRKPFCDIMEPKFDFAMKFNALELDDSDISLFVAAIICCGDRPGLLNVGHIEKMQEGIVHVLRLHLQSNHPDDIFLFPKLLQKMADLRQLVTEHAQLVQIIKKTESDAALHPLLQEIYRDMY
Outline: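 Exposure: 24 h, transiently transfected HepG2 cells. Endpoint: GAL4-UAS reporter mRNA, RT-PCR with capillary electrophoresis fluorescence. Baseline: DMSO; increases fitted.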

[20] = target: Peroxisome proliferator-activated receptor gamma (Homo sapiens) (UniProt P37231); assay: ATG_PPARg_TRANS: Attagene TRANS-FACTORIAL HepG2 Assay for human Peroxisome Proliferator-activated Receptor-gamma (PPARg) (AID 2283007)
Sequence of Peroxisome proliferator-activated receptor gamma (Homo sapiens) (P37231 whole entry, looked up): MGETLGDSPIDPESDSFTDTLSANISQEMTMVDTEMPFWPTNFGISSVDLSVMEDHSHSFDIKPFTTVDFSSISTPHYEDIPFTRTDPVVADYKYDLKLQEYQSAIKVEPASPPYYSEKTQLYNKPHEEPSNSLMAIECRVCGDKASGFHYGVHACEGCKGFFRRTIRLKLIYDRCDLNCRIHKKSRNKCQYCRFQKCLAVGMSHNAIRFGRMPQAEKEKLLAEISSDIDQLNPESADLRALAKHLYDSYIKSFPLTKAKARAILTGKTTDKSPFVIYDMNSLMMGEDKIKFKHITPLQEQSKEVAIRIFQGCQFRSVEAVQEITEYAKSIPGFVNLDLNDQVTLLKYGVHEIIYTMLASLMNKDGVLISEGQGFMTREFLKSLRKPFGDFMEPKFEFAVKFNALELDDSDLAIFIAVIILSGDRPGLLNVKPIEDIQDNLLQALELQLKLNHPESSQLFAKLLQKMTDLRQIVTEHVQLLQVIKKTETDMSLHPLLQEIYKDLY
Outline: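 Twenty-four hours after chemical dosing of transiently transfected HepG2 cells, isolated RNA was converted to cDNA, reporter sequences amplified and 6-FAM-labelled, then HpaI-digested and analysed by capillary electrophoresis. Signal increase against DMSO was fitted.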

Measured: AC50

c1cc(OCC2CO2)ccc1Cc1ccc(OCC2CO2)cc1 (stereo not drawn)
active: [3] 42.6 µM | [8] 22.9 µM | [9] 54.7 µM | [10] 20.6 µM | [13] 75.1 µM and 79.5 µM | [16] 65.9 µM and 82.3 µM
not listed: [17] | [18] | [19] | [20]
inactive: all other assays above

CCC1CCC(=O)O1 (stereo not drawn)
inactive: [2] | [17] | [18] | [5] | [6] | [7] | [8] | [19] | [11]

C[C@]12CC[C@H]3[C@@H](CC[C@@]45O[C@@H]4C(O)=C(C#N)C[C@]35C)[C@@H]1CC[C@@H]2O
inactive: [1] | [4] | [5] | [6] | [7] | [8] | [20] | [13] | [14] | [15] | [16]
active: [3] 62.1 µM | [18] 44.2 µM | [9] 18.6 µM | [10] 27.4 µM | [12] 64.6 µM and 35.9 µM | [13] 67 µM | [14] 68.6 µM | [16] 65.8 µM

CCC(Br)(CC)C(=O)NC(N)=O
inactive: [1] | [17] | [3] | [4] | [5] | [7] | [9] | [10] | [11] | [12] | [14]

[CH3][Sn]([CH3])([Cl])[Cl]
inactive: [1] | [3] | [4] | [18] | [5] | [6] | [9] | [20] | [10] | [11]

C=CC(=O)OC
not listed: [2] | [10] | [13] | [14] | [20]
inactive: all other assays above

CN(C)C(=O)C(c1ccccc1)c1ccccc1
active: [10] 4.18 µM
not listed: [2] | [7] | [8] | [12] | [16] | [18]
inactive: all other assays above

O=C(CCl)c1ccccc1
inactive: [1] | [17] | [3] | [18] | [5] | [6] | [7] | [8] | [9] | [10] | [12] | [13] | [15] | [16]
active: [2] 8.88 µM | [19] 50.2 µM | [20] 16.4 µM | [11] 33.4 µM | [13] 64.3 µM
